# A selection: hits, their analogues and other compounds. The true share with any hit is near 4.1%.
# NLRP3 yeast inh: inhibitors of NALP3 inflammasome in yeast | inhibition, % at 10 µM | hit rate 0.39% among 330,000 | Yeast reconstituted NLRP3/ASC/caspase-1, beta-gal luminescence, 24 h;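 active = inhibition of 50% or more; inactive = inhibition below 50%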;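 note: plate controls were induced DMSO wells for no effect and uninduced yeast grown without galactose for full effect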
# tim10-1 inh: growth inhibitors of tim10-1 mutant yeast. inhibition, % at 20 µM. AID 463190. hit rate 2.2% among 330,000. S. cerevisiae tim10-1 ts strain growth, BacTiter-Glo, 24 h;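 active = inhibition of at least 40%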;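 note: mutant grown at 25 °C; 0% = DMSO wells with yeast and 100% = wells holding no yeast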
# TIM10 inh: TIM10 yeast growth inhibition. S. cerevisiae TIM10 strain growth, BacTiter-Glo luminescence, 24 h. hit rate 1.4% among 330,000. inhibition, % at 10 µM;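 active = inhibition of 40% or more at the single tested concentration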;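 note: wild-type TIM10 isogenic control strain grown at permissive 25 °C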
# tim23-1 inh: inhibits growth of tim23-1 mutant yeast. S. cerevisiae tim23-1 growth, BacTiter-Glo luminescence, 24 h. inhibition, % at 20 µM. hit rate 1.3% among 330,000. AID 463212;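 active = growth inhibition of the mutant yeast at or above 50%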;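 note: temperature-sensitive mutant grown at 25 °C; plate controls were DMSO-treated mutant yeast for no effect and medium wells lacking yeast for full effect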
# NALP1 inh: NALP1 inhibition; inhibition, % at 10 µM; AID 2071; hit rate 0.61% among 280,000; S. cerevisiae NALP1/ASC/caspase-1 growth, X-gal OD620, 72 h; in the data active = inhibition mostly above about 24%, no sharp cut-off; inactive = mostly below about 32%
# tim23-1 confirm: tim23-1 yeast growth inhibition, confirmed | inhibition, % at 20 µM | AID 463218 | S. cerevisiae tim23-1 growth, BacTiter-Glo luminescence, 24 h | shares compounds with tim23-1 inh | hit rate 83% among 4,400;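 active = inhibition above about 39% in either of two replicate wells at 20 µM, limit read from the data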;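 note: temperature-sensitive tim23-1 mutant grown at 25 °C; 0% = DMSO wells with yeast and 100% = medium wells without yeast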
# Numbers without * were called inactive; x = no result given.
SMILES,NLRP3 yeast inh,tim10-1 inh,TIM10 inh,tim23-1 inh,NALP1 inh,tim23-1 confirm
O=C(Nc1nnc(CCS(=O)(=O)c2ccc3ccccc3c2)s1)c1ccc([N+](=O)[O-])cc1,12.8,8.2,0.6,-3.3,11.3,x
CC(=O)Oc1ccc(N2C(=O)c3cccc4c([N+](=O)[O-])ccc(c34)C2=O)cc1,15.4,28.7,39.2,67.3*,13.1,56.7*
CC(C)C(NC(=O)c1ccc(C(C)(C)C)cc1)C(=O)Nc1cccc(S(N)(=O)=O)c1 (stereo unspecified),11.9,18.5,3.1,-0.4,-61.4,x
Cc1occc1C(=O)N/N=C/C(Br)=C\c1ccccc1,31.7,14.4,30.4,63.0*,1.9,66.8*
O=S(=O)(Nc1ccc(O)c2ccccc12)c1cccs1,28.0,12.4,29.0,57.2*,16.0,44.0*
COC(=O)C1=C(C)N=c2s/c(=C/c3ccoc3)c(=O)n2C1c1ccccc1 (stereo unspecified),13.2,37.3,29.1,50.3*,-14.5,50.0*
Cc1ccc2nc(-c3ccc(N)cc3)sc2c1,3.9,13.1,19.6,53.4*,16.4,57.8*
CC(=O)c1ccc(NC(=O)c2noc(C(C)C)c2[N+](=O)[O-])cc1,9.0,10.9,28.2,36.9,18.3,x
O=C(Nc1ccc2oc(-c3ccccc3)nc2c1)c1ccncc1,26.8,-9.5,17.7,65.0*,-6.5,67.0*
C=CCNC(=O)C(=O)Nc1ccc2c(c1)N(S(=O)(=O)c1cccs1)CCC2,16.4,34.7,35.0,51.5*,x,41.5*
O=C(O)CN1C(=O)/C(=C\c2cc(Br)ccc2OCc2ccc([N+](=O)[O-])cc2)SC1=S,16.4,-4.6,30.3,53.3*,2.8,71.5*
O=C(c1cc(-c2ccc(O)cc2)on1)N1CCc2ccccc2C1,27.0,26.6,7.3,72.4*,58.8,56.1*
Nc1n[nH]c(C2CC2)c1N=Nc1ccc(Cl)c(Cl)c1,30.0,35.2,39.4,68.7*,x,9.4
CC(=O)NC1=C(NC2CCS(=O)(=O)C2)C(=O)c2ccccc2C1=O (stereo unspecified),1.0,17.5,6.9,3.9,40.5,x
CC1=CC(C)(C)N(C(=O)c2ccc(F)cc2)c2cc3c(cc21)OCO3,14.3,34.6,39.0,53.9*,27.7,44.5*
O=C(N/N=C/c1ccc(Br)s1)c1c[nH]c2ccccc12,0.8,-13.9,1.6,54.6*,0.0,45.6*
COC(=O)c1[nH]c2cc(OC)ccc2c1NC(=O)CCN1CCCC(C)(C)C1,-10.0,-1.0,-12.1,73.9*,2.5,10.7
NC(=S)NNc1cc(Cl)cc(Cl)c1,24.7,12.4,2.7,57.7*,-14.5,69.8*
COc1nn(-c2ccccc2)c(=O)c(Cl)c1Cl,11.9,21.1,17.8,50.7*,0.5,37.8
CC1CCCN(C(=S)SCC(=O)O)C1 (stereo unspecified),12.6,6.6,-1.2,8.4,36.5,x
CCCOc1ccc2oc(=O)c3c(c2c1)CCCN3C(=O)CN1CCN(C(=O)c2ccco2)CC1,-2.6,23.2,16.4,23.0,1.2,x
COc1ccc(C(=O)CC(Nc2ccc([N+](=O)[O-])cc2)c2ccc(OC)cc2)cc1 (stereo unspecified),18.3,25.0,26.5,27.6,26.6,x
O=C(Cc1cnc2ncnn2c1)N1CCc2c([nH]c3ccccc23)C1c1ccccn1 (stereo unspecified),12.9,-2.8,-10.8,58.9*,17.3,3.0
O=C(Nc1cccc(NC(=O)c2ccc(Cl)cc2Cl)c1)c1cccnc1,12.7,18.6,20.5,15.7,-26.1,x
COc1cc(S(C)=O)ccc1-c1nc2ncccc2[nH]1 (stereo unspecified),6.2,-4.7,-0.7,7.9,x,x
SMILES,NLRP3 yeast inh,tim10-1 inh,TIM10 inh,tim23-1 inh,NALP1 inh,tim23-1 confirm
O=S(=O)(CCSc1ccccn1)c1nc2ccccc2s1,28.4,22.7,23.5,55.3*,-20.0,48.9*
Oc1c(Cl)cc(CN2CCOCC2)c2cccnc12,-16.1,26.3,15.4,50.5*,x,38.5
CCCCn1c(N)c(N(CCC(C)C)C(=O)CC2CCCC2)c(=O)[nH]c1=O,16.5,-7.0,-4.5,0.8,x,x
CCCCNC(=S)NNC(=O)c1cc(-c2cccnc2)nc2ccccc12,16.0,25.1,22.1,23.6,-3.0,x
O=C(O)CSc1nc2sc3c(c2c(=O)n1-c1ccccc1)CCC3,-20.0,0.0,-22.4,-11.6,x,x
CCCCn1c(N)c(N(CCC(C)C)C(=O)c2ccc3c(c2)OCO3)c(=O)[nH]c1=O,10.2,22.8,8.9,62.1*,x,58.3*
CC(=O)Nc1ccc(NC(=O)c2nc(S(=O)(=O)Cc3ccccc3)ncc2Cl)cc1,5.1,0.2,5.2,12.4,8.6,x
C=CCN1C(=O)/C(=C/C(=O)OC)S/C1=N\NC(=O)c1ccccc1,9.2,22.3,21.9,58.8*,-3.9,37.8*
Cc1ccc(C)c(NC(=O)C(=O)NCC2CCCN2S(=O)(=O)c2cccs2)c1 (stereo unspecified),7.4,30.6,14.0,25.0,x,x
O=C(NC(=S)Nc1cccc(O)c1)C1CCCCC1,-9.6,27.5,35.2,50.8*,x,42.4*
CCCCCCc1ccc(-c2ncc(N)cn2)cc1,32.1,39.0,3.6,53.1*,23.3,40.7*
CN(C)c1ccc(-n2cc3c(=O)n(C)c(=O)n(C)c3c2)cc1,31.7,25.5,8.4,20.9,-8.9,x
CCCn1c(SCC(=O)N2CCN(S(=O)(=O)c3ccc(Cl)cc3)CC2)n[nH]c1=O,-5.7,5.9,2.0,57.9*,4.8,0.0
Cn1c(COc2ccc(C(=O)O)cc2)nc2ccccc21,21.0,-7.7,-9.0,5.7,2.5,x
CC(Sc1ncc(C(F)(F)F)cc1Cl)C(=O)NCC1CCCO1 (stereo unspecified),9.6,11.9,-34.6,10.5,8.3,x
CC(C)OC(=O)c1cccnc1SCc1cc(=O)n2ccccc2n1,23.6,28.3,8.4,65.3*,9.3,44.0*
CC[C@@]1(c2ccccc2OC)ON(c2ccccc2C(F)(F)F)C1=O,11.3,5.3,34.4,57.3*,x,51.0*
CCC(=O)O/N=C(\N)c1ccc(Oc2cc(C)c(Cl)c(C)c2)c([N+](=O)[O-])c1,13.2,32.0,31.6,21.9,x,x
Cc1cccc(C(=O)NC2CCN(C(=O)Nc3ccc(F)cc3)CC2)c1,11.9,-5.0,-12.1,8.1,-9.0,x
O=S(=O)(c1ccc(Br)s1)N1CCC(Cc2ccccc2)CC1,21.8,20.9,20.8,13.1,23.6,x
O=c1c2c(n3cnnc3n1C1CCCCC1)-c1ccccc1CC21CCCCC1,-14.8,31.4,29.8,53.9*,6.5,14.6
COC(=O)c1ccccc1NC(=O)N1CCN(c2ccc(OC)cc2)CC1,-29.1,28.8,23.9,30.7,-5.9,x
O=C1c2ccccc2C(=O)N1Cc1nc2ccccc2c(=O)n1CCN1CCOCC1,-10.0,14.6,3.5,21.8,x,x
COc1ccc(CCNc2oc(-c3ccccc3OC)nc2C#N)cc1,24.8,21.0,34.2,58.0*,-26.3,62.5*
